# Assay results reported in article PMC7862700, “An all-to-all approach to the identification of sequence-specific readers for epigenetic DNA modifications on cytosine”.
# How the values were obtained:
# Assay in all cases: DAPPL (digital affinity profiling via proximity ligation, sequencing); 10 mM Tris-HCl pH 7.5, 50 mM NaCl, 1 mM DTT, 4% glycerol, room temperature, 30 min; GST-TFs on glutathione beads, 16-mer random dsDNA library, 0.1% formaldehyde crosslink after washing; high values mean tight binding
# [1] = biological target: T1, FEV (Homo sapiens, UniProt Q99581 1-238); conditions: protein: recombinant; tags: N-terminal GST; dsDNA, one strand shown
# T1 sequence: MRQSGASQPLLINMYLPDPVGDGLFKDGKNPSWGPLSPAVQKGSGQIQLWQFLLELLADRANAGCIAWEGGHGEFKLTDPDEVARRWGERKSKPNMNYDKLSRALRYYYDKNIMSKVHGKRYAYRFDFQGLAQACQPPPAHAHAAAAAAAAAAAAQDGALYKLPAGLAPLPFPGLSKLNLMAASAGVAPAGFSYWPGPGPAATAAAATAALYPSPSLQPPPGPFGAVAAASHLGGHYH
# Outline: (§1)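 Human transcription factors fused to GST were expressed in yeast, captured on glutathione beads, given DNA barcodes and pooled with a GST-only negative control. Pools were incubated with 200 nmole of a 16-mer random double-stranded DNA library in Tris/NaCl/DTT/glycerol buffer at room temperature for 30 min. They were then washed, crosslinked with 0.1% formaldehyde, proximity-ligated (BsaI/T4 ligase, 1 h, 37 °C), PCR-amplified and sequenced on an Illumina NextSeq500. Binding signal is each 6-mer's read frequency for a factor divided by its frequency for the GST control.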
# [2] = biological target: ETV5 (Homo sapiens, UniProt P41161 1-510); conditions: protein: recombinant; tags: N-terminal GST; dsDNA, one strand shown
# ETV5, sequence (P41161 whole entry): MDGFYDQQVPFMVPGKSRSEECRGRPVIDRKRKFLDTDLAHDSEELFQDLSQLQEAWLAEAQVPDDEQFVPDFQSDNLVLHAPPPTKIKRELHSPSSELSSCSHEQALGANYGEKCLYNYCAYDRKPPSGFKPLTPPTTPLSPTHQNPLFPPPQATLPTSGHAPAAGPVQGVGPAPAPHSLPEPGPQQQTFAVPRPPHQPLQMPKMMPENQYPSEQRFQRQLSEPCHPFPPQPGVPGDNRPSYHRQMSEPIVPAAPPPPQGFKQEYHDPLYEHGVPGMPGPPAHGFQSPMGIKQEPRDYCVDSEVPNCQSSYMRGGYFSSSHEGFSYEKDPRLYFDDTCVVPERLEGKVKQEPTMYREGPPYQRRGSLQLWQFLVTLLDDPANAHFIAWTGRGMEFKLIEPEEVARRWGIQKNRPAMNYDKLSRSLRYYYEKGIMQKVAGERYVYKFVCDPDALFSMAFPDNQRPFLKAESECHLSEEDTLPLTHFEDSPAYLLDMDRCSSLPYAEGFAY
# Outline: as §1
# [3] = biological target: HSF1 (Homo sapiens, UniProt Q00613 1-529); conditions: protein: recombinant; tags: N-terminal GST; chain copies: 3; dsDNA, one strand shown
# HSF1, sequence (Q00613 whole entry): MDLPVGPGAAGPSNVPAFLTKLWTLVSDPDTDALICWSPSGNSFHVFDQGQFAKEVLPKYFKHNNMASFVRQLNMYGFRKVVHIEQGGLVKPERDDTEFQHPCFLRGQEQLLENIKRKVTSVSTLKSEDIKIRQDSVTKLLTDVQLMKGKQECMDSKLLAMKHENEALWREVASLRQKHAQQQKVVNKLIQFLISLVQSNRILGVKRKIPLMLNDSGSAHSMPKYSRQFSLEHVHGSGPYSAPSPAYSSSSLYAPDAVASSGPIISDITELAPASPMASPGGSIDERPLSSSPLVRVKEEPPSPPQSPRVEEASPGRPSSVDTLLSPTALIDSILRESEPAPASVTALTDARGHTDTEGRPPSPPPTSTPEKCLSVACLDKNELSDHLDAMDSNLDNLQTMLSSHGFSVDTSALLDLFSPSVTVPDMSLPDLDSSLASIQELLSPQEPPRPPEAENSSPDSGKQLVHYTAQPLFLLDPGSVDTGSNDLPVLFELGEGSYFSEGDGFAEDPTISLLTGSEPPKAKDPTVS
# Outline: as §1
# [4] = biological target: T2, SPIC (Homo sapiens, UniProt Q8N5J4 1-248); conditions: protein: recombinant; tags: N-terminal GST; dsDNA, one strand shown
# T2 sequence: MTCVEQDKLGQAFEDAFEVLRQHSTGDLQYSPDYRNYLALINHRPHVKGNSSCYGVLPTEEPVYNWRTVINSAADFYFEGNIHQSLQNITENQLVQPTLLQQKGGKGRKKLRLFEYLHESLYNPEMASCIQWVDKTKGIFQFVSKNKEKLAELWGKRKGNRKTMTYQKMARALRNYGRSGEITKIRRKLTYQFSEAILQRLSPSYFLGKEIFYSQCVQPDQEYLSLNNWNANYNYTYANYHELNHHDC
# Outline: as §1
# [5] = biological target: ELF4 (Homo sapiens, UniProt Q99607 1-663); conditions: protein: recombinant; tags: N-terminal GST; dsDNA, one strand shown
# ELF4, sequence (Q99607 whole entry): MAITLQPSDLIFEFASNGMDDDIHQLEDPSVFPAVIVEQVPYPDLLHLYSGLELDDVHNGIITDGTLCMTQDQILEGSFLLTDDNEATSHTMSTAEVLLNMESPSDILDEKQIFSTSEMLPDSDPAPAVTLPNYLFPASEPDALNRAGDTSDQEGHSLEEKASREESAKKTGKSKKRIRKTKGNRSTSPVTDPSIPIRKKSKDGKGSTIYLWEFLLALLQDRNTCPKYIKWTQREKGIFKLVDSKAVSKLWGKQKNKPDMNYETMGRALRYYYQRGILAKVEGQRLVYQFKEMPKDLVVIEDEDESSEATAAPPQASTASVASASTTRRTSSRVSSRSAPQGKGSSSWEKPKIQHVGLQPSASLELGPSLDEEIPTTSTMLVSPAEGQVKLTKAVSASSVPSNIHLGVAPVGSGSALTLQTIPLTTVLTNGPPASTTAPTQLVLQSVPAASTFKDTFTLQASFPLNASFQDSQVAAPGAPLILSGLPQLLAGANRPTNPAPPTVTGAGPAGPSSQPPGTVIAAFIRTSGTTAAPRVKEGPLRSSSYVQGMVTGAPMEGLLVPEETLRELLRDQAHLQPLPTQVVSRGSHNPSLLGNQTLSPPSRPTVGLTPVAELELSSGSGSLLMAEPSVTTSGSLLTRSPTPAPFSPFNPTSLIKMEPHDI
# Outline: as §1
# [6] = biological target: T3, ELK4 (Homo sapiens, UniProt P28324-2 1-405); conditions: protein: recombinant; tags: N-terminal GST; dsDNA, one strand shown
# T3 sequence: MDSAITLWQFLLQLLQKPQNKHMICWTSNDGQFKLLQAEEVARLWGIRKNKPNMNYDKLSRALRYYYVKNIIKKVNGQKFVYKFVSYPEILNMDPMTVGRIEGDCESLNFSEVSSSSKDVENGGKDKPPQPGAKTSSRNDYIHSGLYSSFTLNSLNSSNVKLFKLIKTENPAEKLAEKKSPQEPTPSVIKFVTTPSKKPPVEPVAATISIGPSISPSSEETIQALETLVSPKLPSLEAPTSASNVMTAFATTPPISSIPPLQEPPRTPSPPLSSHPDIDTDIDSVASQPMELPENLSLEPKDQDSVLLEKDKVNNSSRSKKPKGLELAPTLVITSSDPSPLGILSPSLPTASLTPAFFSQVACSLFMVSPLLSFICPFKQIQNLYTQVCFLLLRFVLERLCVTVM
# Outline: as §1
# [7] = biological target: T4, ETV2 (Homo sapiens, UniProt O00321 1-342); conditions: protein: recombinant; tags: N-terminal GST; dsDNA, one strand shown
# T4 sequence: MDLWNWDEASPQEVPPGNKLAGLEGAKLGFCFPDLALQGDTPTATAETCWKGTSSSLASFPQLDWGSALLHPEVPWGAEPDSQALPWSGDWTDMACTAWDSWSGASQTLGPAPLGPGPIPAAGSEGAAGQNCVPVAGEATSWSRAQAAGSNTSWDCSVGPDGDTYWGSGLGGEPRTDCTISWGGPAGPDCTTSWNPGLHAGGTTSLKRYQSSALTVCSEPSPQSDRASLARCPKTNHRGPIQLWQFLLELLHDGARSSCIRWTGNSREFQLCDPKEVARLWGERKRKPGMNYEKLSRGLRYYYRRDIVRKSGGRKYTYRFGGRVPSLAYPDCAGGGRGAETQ
# Outline: as §1
# [8] = biological target: T5, ELF3 (Homo sapiens, UniProt P78545 1-371); conditions: protein: recombinant; tags: N-terminal GST; dsDNA, one strand shown
# T5 sequence: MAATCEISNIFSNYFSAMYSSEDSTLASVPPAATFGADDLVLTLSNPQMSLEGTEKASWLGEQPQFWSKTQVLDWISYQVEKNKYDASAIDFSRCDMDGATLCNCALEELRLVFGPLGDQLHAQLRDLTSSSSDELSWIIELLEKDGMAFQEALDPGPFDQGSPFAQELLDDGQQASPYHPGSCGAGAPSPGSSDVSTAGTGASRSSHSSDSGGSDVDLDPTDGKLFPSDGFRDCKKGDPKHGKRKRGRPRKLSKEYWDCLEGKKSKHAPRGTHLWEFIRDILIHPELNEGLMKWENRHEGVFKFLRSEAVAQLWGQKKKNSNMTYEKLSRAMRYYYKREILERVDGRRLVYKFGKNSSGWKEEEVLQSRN
# Outline: as §1
# [9] = biological target: ETV1 (Homo sapiens, UniProt P50549 1-477); conditions: protein: recombinant; tags: N-terminal GST; dsDNA, one strand shown
# ETV1, sequence (P50549 whole entry): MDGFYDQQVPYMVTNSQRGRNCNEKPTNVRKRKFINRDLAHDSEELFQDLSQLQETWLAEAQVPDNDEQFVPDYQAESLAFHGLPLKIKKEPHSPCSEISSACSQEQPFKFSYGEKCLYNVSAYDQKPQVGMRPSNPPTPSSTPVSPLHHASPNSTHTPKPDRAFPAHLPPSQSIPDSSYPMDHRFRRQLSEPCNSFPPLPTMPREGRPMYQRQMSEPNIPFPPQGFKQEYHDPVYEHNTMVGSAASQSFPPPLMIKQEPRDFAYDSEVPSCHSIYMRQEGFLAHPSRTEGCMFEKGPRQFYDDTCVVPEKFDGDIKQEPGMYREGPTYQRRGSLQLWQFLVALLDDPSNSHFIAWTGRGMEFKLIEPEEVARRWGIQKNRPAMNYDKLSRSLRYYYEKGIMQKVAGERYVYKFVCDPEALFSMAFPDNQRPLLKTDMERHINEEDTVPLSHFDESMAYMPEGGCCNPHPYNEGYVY
# Outline: as §1
# [10] = biological target: CRX (Homo sapiens, UniProt O43186 1-299); conditions: protein: recombinant; tags: N-terminal GST; dsDNA, one strand shown
# CRX, sequence (O43186 whole entry): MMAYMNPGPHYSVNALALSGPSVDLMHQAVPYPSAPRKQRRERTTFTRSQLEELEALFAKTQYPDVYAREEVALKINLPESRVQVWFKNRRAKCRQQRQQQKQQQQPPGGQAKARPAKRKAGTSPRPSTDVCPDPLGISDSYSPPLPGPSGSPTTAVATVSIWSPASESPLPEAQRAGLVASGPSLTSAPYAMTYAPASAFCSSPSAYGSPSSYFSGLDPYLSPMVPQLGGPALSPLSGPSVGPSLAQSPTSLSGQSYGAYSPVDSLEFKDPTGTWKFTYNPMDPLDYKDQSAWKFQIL
# Outline: as §1
Sequence,binding signal [1],binding signal [2],binding signal [3],binding signal [4],binding signal [5],binding signal [6],binding signal [7],binding signal [8],binding signal [9],binding signal [10]
AGATGC,"1.05 fold enrichment (6-mer frequency, TF over GST control)","1.09 fold enrichment (6-mer frequency, TF over GST control)","1.1 fold enrichment (6-mer frequency, TF over GST control)","1.11 fold enrichment (6-mer frequency, TF over GST control)","1.1 fold enrichment (6-mer frequency, TF over GST control)","1.29 fold enrichment (6-mer frequency, TF over GST control)","1.01 fold enrichment (6-mer frequency, TF over GST control)","1.09 fold enrichment (6-mer frequency, TF over GST control)","1.05 fold enrichment (6-mer frequency, TF over GST control)",
TTCCGT,"1.86 fold enrichment (6-mer frequency, TF over GST control)","1.99 fold enrichment (6-mer frequency, TF over GST control)","1.02 fold enrichment (6-mer frequency, TF over GST control)","2.02 fold enrichment (6-mer frequency, TF over GST control)","1.67 fold enrichment (6-mer frequency, TF over GST control)","1.89 fold enrichment (6-mer frequency, TF over GST control)","1.88 fold enrichment (6-mer frequency, TF over GST control)","1.74 fold enrichment (6-mer frequency, TF over GST control)","1.82 fold enrichment (6-mer frequency, TF over GST control)",
CCACTC,"1.27 fold enrichment (6-mer frequency, TF over GST control)","1.23 fold enrichment (6-mer frequency, TF over GST control)","1.05 fold enrichment (6-mer frequency, TF over GST control)","1.27 fold enrichment (6-mer frequency, TF over GST control)","1.29 fold enrichment (6-mer frequency, TF over GST control)","1.49 fold enrichment (6-mer frequency, TF over GST control)","1.18 fold enrichment (6-mer frequency, TF over GST control)","1.14 fold enrichment (6-mer frequency, TF over GST control)","1.17 fold enrichment (6-mer frequency, TF over GST control)",
CATTTC,"2.2 fold enrichment (6-mer frequency, TF over GST control)","1.95 fold enrichment (6-mer frequency, TF over GST control)","1.13 fold enrichment (6-mer frequency, TF over GST control)","1.88 fold enrichment (6-mer frequency, TF over GST control)","1.73 fold enrichment (6-mer frequency, TF over GST control)","1.66 fold enrichment (6-mer frequency, TF over GST control)","1.78 fold enrichment (6-mer frequency, TF over GST control)","1.61 fold enrichment (6-mer frequency, TF over GST control)","1.84 fold enrichment (6-mer frequency, TF over GST control)",
ACTCGC,"1.14 fold enrichment (6-mer frequency, TF over GST control)","1.15 fold enrichment (6-mer frequency, TF over GST control)","1.1 fold enrichment (6-mer frequency, TF over GST control)","1.2 fold enrichment (6-mer frequency, TF over GST control)","1.1 fold enrichment (6-mer frequency, TF over GST control)","1.14 fold enrichment (6-mer frequency, TF over GST control)","1.12 fold enrichment (6-mer frequency, TF over GST control)","1.21 fold enrichment (6-mer frequency, TF over GST control)","1.15 fold enrichment (6-mer frequency, TF over GST control)",
GCCTCA,"1.19 fold enrichment (6-mer frequency, TF over GST control)","1.22 fold enrichment (6-mer frequency, TF over GST control)","1.05 fold enrichment (6-mer frequency, TF over GST control)","1.21 fold enrichment (6-mer frequency, TF over GST control)","1.2 fold enrichment (6-mer frequency, TF over GST control)","1.13 fold enrichment (6-mer frequency, TF over GST control)","1.12 fold enrichment (6-mer frequency, TF over GST control)","1.34 fold enrichment (6-mer frequency, TF over GST control)","1.13 fold enrichment (6-mer frequency, TF over GST control)",
ACCATC,"1.13 fold enrichment (6-mer frequency, TF over GST control)","1.11 fold enrichment (6-mer frequency, TF over GST control)","1.14 fold enrichment (6-mer frequency, TF over GST control)","1.02 fold enrichment (6-mer frequency, TF over GST control)","1.12 fold enrichment (6-mer frequency, TF over GST control)","1.13 fold enrichment (6-mer frequency, TF over GST control)","1.06 fold enrichment (6-mer frequency, TF over GST control)","1.19 fold enrichment (6-mer frequency, TF over GST control)","1.03 fold enrichment (6-mer frequency, TF over GST control)",
CACTGG,"1.07 fold enrichment (6-mer frequency, TF over GST control)","1.13 fold enrichment (6-mer frequency, TF over GST control)","1.16 fold enrichment (6-mer frequency, TF over GST control)","1.24 fold enrichment (6-mer frequency, TF over GST control)","1.04 fold enrichment (6-mer frequency, TF over GST control)","1.05 fold enrichment (6-mer frequency, TF over GST control)","1.22 fold enrichment (6-mer frequency, TF over GST control)","1.11 fold enrichment (6-mer frequency, TF over GST control)","1.22 fold enrichment (6-mer frequency, TF over GST control)",
TCGATA,"1.05 fold enrichment (6-mer frequency, TF over GST control)","1.07 fold enrichment (6-mer frequency, TF over GST control)","1.35 fold enrichment (6-mer frequency, TF over GST control)","1.28 fold enrichment (6-mer frequency, TF over GST control)","1.15 fold enrichment (6-mer frequency, TF over GST control)","1.16 fold enrichment (6-mer frequency, TF over GST control)","1.16 fold enrichment (6-mer frequency, TF over GST control)",,"1.03 fold enrichment (6-mer frequency, TF over GST control)","1.24 fold enrichment (6-mer frequency, TF over GST control)"
TTAGCG,,"1 fold enrichment (6-mer frequency, TF over GST control)","1.49 fold enrichment (6-mer frequency, TF over GST control)","1.03 fold enrichment (6-mer frequency, TF over GST control)","1.14 fold enrichment (6-mer frequency, TF over GST control)","1.05 fold enrichment (6-mer frequency, TF over GST control)","1.14 fold enrichment (6-mer frequency, TF over GST control)",,"1.07 fold enrichment (6-mer frequency, TF over GST control)","2.24 fold enrichment (6-mer frequency, TF over GST control)"
CTGTAA,,"1.05 fold enrichment (6-mer frequency, TF over GST control)","1.09 fold enrichment (6-mer frequency, TF over GST control)","1.24 fold enrichment (6-mer frequency, TF over GST control)","1.06 fold enrichment (6-mer frequency, TF over GST control)","1.09 fold enrichment (6-mer frequency, TF over GST control)","1.21 fold enrichment (6-mer frequency, TF over GST control)",,"1 fold enrichment (6-mer frequency, TF over GST control)","1.25 fold enrichment (6-mer frequency, TF over GST control)"
TGGTTC,"1.35 fold enrichment (6-mer frequency, TF over GST control)","1.44 fold enrichment (6-mer frequency, TF over GST control)","1.27 fold enrichment (6-mer frequency, TF over GST control)","1.51 fold enrichment (6-mer frequency, TF over GST control)","1.33 fold enrichment (6-mer frequency, TF over GST control)","1.36 fold enrichment (6-mer frequency, TF over GST control)","1.33 fold enrichment (6-mer frequency, TF over GST control)","1.57 fold enrichment (6-mer frequency, TF over GST control)","1.38 fold enrichment (6-mer frequency, TF over GST control)",
CGACCA,"1.3 fold enrichment (6-mer frequency, TF over GST control)","1.17 fold enrichment (6-mer frequency, TF over GST control)","1.14 fold enrichment (6-mer frequency, TF over GST control)","1.12 fold enrichment (6-mer frequency, TF over GST control)","1.39 fold enrichment (6-mer frequency, TF over GST control)","1.31 fold enrichment (6-mer frequency, TF over GST control)","1.35 fold enrichment (6-mer frequency, TF over GST control)","1.32 fold enrichment (6-mer frequency, TF over GST control)","1.23 fold enrichment (6-mer frequency, TF over GST control)",
GGTTTC,"1.55 fold enrichment (6-mer frequency, TF over GST control)","1.61 fold enrichment (6-mer frequency, TF over GST control)","1.16 fold enrichment (6-mer frequency, TF over GST control)","1.5 fold enrichment (6-mer frequency, TF over GST control)","1.49 fold enrichment (6-mer frequency, TF over GST control)","1.36 fold enrichment (6-mer frequency, TF over GST control)","1.43 fold enrichment (6-mer frequency, TF over GST control)","1.31 fold enrichment (6-mer frequency, TF over GST control)","1.64 fold enrichment (6-mer frequency, TF over GST control)",
